From the supplement of paper PMC11732987, “Enantioselective OTUD7B fragment discovery through chemoproteomics screening and high-throughput optimisation” (Communications Chemistry, 2025)

How the values were obtained:
Test in all cases: log2 ratio of Biotin-Ahx-Ub-VS probe labelling (fragment/DMSO); higher = less target engagement (more negative = stronger competition), active = hit call of the paper (q ≤ 0.05, log2 ratio ≤ -1)
Conditions in all cases: compound concentration: 200 uM; treatment time: 3 h
USP34 = USP34 (UniProt Q70CQ2)
Outline: (§1)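 HEK293T lysate in Tris/CHAPS/IGEPAL buffer with protease inhibitors (495 µg per sample) was given fragment at 200 µM or vehicle for 3 h, in triplicate. It then received Biotin-Ahx-Ub-VS at 0.5 µM final for 1 h. Labelled DUBs were NeutrAvidin-enriched, digested with LysC and trypsin, and run by diaPASEF LC-MS/MS. Values are average log2 fragment/vehicle ratios by unpaired t-test on global-median-normalised Spectronaut quantities of proteins with ≥2 unique peptides.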

USP36 = biological target: T1, USP36 (UniProt Q9P275)
T1 sequence (whole entry): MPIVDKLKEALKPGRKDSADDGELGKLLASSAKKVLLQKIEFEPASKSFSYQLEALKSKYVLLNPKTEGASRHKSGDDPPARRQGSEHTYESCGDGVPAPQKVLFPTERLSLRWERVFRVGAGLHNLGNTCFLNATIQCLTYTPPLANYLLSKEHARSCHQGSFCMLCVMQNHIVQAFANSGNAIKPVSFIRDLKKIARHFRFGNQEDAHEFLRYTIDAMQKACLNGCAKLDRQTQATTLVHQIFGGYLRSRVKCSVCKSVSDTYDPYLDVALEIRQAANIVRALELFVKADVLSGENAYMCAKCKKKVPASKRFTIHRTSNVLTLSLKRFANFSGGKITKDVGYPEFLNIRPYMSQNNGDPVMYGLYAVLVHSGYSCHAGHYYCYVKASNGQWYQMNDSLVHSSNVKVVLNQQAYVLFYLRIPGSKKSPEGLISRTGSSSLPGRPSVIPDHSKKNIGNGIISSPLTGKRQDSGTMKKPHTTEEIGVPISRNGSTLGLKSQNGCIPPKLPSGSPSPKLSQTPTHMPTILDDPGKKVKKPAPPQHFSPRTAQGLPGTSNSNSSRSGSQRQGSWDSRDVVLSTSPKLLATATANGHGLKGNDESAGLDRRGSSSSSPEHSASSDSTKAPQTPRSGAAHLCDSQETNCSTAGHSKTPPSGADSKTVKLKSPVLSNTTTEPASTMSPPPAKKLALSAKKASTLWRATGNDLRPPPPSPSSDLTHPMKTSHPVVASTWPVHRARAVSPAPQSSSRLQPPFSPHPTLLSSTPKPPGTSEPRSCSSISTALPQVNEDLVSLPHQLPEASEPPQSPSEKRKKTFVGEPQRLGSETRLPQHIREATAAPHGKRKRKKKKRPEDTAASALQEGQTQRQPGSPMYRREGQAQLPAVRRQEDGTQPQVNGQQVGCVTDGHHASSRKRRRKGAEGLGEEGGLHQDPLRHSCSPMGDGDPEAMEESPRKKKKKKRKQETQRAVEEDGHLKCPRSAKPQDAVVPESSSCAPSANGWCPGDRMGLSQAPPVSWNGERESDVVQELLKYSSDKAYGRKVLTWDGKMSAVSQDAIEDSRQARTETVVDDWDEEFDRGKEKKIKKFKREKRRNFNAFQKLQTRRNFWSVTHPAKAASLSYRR
Outline: as §1

USP38 = biological target: T2, USP38 (UniProt Q8NB14)
T2 sequence (whole entry): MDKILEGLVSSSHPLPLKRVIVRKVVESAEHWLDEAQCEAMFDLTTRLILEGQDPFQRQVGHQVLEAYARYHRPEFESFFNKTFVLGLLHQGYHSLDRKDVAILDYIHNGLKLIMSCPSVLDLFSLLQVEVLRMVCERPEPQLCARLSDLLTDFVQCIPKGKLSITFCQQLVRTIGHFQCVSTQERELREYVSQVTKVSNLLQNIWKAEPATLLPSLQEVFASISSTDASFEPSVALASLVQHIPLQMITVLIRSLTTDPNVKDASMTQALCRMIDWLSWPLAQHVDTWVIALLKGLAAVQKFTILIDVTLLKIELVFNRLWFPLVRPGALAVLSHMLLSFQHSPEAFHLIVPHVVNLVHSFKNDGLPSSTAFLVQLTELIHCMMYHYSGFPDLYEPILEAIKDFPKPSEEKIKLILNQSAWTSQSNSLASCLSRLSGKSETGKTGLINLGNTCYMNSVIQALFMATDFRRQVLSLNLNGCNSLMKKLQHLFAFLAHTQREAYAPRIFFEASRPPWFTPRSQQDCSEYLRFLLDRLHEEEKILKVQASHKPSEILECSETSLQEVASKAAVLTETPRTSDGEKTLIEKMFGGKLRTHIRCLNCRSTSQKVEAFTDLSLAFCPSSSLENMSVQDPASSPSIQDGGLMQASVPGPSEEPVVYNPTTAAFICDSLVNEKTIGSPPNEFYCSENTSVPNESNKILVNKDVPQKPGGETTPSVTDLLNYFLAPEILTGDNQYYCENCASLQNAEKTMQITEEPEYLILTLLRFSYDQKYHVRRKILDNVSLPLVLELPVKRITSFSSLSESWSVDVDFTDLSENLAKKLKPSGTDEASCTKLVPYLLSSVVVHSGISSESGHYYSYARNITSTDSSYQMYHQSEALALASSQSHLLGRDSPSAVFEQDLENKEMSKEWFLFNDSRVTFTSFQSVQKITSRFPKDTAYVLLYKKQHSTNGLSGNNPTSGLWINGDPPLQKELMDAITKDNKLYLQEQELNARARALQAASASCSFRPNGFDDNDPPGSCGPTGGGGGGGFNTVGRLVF
Outline: as §1

USP39 = biological target: T3, USP39 (UniProt Q53GS9)
T3 sequence (whole entry): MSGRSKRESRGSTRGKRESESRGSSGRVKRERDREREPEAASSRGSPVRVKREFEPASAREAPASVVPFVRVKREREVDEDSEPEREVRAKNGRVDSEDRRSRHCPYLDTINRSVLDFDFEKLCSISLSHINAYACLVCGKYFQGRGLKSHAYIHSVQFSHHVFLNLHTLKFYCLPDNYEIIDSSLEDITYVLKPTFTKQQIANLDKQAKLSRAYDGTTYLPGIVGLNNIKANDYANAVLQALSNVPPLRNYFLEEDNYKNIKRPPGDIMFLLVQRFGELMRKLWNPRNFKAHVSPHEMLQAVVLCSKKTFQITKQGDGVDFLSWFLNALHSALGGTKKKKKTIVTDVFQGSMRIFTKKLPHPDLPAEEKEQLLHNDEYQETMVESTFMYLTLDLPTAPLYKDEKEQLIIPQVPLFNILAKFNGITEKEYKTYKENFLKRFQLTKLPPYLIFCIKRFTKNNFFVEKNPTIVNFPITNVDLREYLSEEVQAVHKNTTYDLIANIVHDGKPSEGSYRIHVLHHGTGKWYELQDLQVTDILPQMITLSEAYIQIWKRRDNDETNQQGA
Outline: as §1

USP4 = biological target: T4, USP4 (UniProt Q13107)
T4 sequence (whole entry): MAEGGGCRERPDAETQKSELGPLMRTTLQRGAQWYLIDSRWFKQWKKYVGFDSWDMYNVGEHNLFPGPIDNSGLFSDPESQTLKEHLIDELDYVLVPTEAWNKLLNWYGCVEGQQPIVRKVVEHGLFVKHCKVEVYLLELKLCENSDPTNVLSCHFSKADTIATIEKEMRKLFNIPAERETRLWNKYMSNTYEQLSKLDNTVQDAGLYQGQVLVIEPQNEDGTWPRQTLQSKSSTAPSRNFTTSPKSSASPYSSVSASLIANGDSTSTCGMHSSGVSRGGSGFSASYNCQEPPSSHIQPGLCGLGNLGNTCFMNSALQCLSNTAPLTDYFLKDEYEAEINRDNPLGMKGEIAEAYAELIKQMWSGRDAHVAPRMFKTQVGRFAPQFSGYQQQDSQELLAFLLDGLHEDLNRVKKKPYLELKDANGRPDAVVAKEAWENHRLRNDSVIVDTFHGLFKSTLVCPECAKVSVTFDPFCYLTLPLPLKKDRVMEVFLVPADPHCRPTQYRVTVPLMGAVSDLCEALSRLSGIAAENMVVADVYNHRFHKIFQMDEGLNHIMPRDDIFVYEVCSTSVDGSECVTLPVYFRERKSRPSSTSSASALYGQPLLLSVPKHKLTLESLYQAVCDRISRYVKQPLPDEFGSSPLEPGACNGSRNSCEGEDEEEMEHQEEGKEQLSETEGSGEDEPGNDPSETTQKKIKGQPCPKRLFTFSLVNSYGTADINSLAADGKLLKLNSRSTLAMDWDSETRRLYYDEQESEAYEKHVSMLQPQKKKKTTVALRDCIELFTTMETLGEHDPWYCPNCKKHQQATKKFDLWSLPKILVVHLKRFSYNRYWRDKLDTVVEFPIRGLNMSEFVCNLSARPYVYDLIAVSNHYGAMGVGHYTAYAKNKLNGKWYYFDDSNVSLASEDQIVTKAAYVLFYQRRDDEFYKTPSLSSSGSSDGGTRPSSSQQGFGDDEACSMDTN
Outline: as §1

Measured: log2 ratio of Biotin-Ahx-Ub-VS probe labelling

Sequence of USP34 (Q70CQ2 whole entry, the tested form may be a part): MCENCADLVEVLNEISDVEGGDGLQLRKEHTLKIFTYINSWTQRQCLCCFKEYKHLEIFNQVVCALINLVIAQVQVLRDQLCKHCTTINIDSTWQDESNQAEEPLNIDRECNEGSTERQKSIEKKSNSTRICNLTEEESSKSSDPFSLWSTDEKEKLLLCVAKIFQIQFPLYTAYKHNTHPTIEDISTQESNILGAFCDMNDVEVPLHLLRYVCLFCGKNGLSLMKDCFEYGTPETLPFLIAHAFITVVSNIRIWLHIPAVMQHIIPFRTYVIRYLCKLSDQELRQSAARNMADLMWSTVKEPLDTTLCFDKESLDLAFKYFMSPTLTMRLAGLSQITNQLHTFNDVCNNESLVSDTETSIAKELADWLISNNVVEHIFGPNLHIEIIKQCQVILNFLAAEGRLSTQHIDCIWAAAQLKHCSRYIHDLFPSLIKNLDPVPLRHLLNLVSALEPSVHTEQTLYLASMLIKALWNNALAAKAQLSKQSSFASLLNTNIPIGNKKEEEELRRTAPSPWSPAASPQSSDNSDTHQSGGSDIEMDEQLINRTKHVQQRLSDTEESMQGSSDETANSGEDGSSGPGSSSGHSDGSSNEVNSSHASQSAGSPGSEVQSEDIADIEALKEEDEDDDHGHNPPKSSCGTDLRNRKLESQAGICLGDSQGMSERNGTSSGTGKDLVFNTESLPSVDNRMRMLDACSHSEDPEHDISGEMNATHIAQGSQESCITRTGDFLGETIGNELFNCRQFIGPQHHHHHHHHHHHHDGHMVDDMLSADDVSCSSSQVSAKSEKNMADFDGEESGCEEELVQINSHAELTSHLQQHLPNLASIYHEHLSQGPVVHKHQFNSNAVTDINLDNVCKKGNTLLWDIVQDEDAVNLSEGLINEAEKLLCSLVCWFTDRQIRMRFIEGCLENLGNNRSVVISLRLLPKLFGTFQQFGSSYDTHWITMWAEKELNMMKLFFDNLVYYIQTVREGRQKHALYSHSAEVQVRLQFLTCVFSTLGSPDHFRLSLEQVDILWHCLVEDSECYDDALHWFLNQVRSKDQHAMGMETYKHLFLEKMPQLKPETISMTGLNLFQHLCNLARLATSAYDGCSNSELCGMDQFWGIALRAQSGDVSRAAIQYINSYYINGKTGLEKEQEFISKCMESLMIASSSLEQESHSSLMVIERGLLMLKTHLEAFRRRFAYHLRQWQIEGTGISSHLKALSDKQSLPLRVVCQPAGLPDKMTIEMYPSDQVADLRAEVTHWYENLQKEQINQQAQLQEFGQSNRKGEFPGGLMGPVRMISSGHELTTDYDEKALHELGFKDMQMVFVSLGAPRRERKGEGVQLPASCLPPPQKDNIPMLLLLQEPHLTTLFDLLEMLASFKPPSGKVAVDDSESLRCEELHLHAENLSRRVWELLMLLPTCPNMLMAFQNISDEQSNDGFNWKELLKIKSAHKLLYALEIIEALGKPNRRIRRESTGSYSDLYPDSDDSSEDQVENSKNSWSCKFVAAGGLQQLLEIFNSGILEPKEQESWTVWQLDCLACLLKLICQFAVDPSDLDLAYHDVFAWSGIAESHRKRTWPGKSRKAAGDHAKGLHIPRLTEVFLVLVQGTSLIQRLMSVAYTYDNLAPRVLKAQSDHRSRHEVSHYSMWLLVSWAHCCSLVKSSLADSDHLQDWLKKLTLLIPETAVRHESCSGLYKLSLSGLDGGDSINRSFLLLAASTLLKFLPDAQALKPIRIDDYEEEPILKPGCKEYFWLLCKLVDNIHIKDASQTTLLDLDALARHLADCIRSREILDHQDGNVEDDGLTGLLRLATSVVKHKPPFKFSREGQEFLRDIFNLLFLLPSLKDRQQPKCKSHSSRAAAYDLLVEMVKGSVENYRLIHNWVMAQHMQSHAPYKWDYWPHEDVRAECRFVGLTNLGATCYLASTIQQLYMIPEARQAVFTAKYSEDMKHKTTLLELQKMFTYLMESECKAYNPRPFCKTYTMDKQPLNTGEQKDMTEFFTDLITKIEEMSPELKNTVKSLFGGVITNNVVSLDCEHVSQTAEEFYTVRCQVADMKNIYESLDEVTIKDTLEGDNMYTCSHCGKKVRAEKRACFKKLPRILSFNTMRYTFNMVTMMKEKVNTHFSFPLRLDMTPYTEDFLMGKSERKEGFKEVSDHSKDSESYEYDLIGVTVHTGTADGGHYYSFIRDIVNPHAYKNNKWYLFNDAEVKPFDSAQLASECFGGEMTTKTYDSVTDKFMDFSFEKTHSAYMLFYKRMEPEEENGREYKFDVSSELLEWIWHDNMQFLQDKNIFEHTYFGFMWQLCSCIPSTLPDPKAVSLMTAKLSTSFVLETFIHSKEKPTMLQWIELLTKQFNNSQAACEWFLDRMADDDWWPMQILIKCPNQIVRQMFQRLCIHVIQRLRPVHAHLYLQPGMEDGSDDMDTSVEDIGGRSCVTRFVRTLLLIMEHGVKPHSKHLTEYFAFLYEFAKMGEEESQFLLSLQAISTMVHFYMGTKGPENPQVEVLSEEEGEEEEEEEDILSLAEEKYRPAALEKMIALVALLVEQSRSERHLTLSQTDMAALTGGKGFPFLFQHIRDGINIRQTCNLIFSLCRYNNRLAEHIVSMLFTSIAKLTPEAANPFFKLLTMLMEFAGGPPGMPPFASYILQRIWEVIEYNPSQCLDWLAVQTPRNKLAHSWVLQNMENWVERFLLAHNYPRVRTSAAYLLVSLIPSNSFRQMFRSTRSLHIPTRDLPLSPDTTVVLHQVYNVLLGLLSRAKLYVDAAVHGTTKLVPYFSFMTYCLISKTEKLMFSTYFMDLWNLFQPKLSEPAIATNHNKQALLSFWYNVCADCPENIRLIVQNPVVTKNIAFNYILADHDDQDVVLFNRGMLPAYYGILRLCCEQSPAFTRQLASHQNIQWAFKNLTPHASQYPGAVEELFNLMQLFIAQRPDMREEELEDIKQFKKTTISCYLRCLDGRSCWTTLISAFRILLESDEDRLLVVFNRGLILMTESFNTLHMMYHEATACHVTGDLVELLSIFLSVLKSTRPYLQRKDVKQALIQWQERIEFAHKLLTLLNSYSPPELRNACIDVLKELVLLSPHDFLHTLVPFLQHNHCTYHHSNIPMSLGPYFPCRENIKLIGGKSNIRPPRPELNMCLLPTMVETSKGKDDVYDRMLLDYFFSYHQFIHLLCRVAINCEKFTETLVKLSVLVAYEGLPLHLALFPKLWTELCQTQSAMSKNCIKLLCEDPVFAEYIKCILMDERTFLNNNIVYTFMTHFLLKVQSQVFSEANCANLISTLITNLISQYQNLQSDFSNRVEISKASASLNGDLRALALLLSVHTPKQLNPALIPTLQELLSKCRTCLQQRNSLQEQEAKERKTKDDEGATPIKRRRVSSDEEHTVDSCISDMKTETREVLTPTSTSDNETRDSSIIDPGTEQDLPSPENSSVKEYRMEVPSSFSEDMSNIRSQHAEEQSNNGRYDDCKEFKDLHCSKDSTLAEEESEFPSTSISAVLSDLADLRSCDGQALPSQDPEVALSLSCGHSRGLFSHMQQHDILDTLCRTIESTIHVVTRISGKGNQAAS

O=C(CCl)N1CCCCCC1c1ncon1 (stereo not given)
inactive: USP34 0.0612 | USP36 -0.0657 | USP38 0.0218 | USP39 -0.043 | USP4 -0.0581
